HDAC3 inhib = inhibitors of human histone deacetylase 3; AID 2718; hit rate 0.15% among 320,000; inhibition, % at 8.3 µM; O15379; recombinant HDAC3, fluorogenic peptide/trypsin coupled, fluorescence; in the data active = inhibition above about 26%, passing the limit was not always enough
G6PDH counter = inhibits Leuconostoc G6PDH, flagging false hits in G6PDH-based assays; Purified L. mesenteroides G6PDH, diaphorase/resazurin coupled fluorescence, 45 min; inhibition, % at 5 µM; hit rate 0.12% among 200,000; AID 1020; in the data active = inhibition above about 50%
UBC9 SUMO inh = SUMOylation inhibition | P63279 | HTRF SUMOylation assay, SAE1/SAE2 + UBC9, in vitro | inhibition, % at 35 µM | hit rate 0.36% among 290,000; in the data active = inhibition above about 50%, passing the limit was not always enough
PHOSPHO1 block = blocks human PHOSPHO1 phosphatase activity; inhibition, % at 13.3 µM; hit rate 1.1% among 290,000; recombinant PHOSPHO1, absorbance phosphatase assay; AID 1565; Q8TCT1; in the data active = inhibition above about 60%
PfM18AAP inh = blocks P. falciparum M18 aspartyl aminopeptidase; inhibition, % at 7.35 µM; AID 1822; recombinant PfM18AAP, H-Glu-NHMec fluorogenic cleavage; hit rate 1.2% among 290,000;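 active = inhibition above the campaign mean inhibition over all tested compounds plus 3 SD, cut at about 28% in these data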;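 also: 0% = plate median of test compound wells and 100% = 2 mM ZnCl2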
p97 ATPase inh = blocks human p97 ATPase activity; P55072; recombinant p97 ATPase, Kinase-Glo ATP luminescence, 3 h; inhibition, % at 8 µM; hit rate 0.42% among 220,000; AID 1481; in the data active = inhibition above about 15%;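 also: 0% = DMSO vehicle and 100% = wells lacking enzyme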
Target sequence (P55072 whole entry, looked up): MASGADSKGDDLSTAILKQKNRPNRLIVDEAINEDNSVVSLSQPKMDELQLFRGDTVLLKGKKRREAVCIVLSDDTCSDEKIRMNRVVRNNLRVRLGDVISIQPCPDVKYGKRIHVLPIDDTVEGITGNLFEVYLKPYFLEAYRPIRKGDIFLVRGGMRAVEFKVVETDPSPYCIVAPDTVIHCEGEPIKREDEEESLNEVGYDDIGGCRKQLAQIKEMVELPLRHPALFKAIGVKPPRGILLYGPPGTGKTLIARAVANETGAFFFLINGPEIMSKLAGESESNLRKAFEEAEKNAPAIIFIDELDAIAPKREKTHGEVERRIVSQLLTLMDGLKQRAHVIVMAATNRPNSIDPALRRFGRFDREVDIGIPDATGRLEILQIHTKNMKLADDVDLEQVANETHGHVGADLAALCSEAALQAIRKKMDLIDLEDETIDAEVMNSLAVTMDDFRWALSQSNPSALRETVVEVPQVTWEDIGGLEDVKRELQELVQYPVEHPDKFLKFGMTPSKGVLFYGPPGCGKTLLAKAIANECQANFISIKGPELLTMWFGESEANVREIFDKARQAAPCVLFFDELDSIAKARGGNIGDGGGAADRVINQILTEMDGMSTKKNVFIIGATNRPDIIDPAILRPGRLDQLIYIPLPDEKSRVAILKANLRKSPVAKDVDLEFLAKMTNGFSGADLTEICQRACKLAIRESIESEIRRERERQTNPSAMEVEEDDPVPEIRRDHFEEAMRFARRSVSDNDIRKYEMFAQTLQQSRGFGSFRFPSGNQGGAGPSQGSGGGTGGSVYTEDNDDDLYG
Numbers without * were called inactive; ? = inconclusive; / = not tested or not shown. A selection: hits, their analogues and other compounds. The true share with any hit is near 2.5%.

SMILES | HDAC3 inhib | G6PDH counter | UBC9 SUMO inh | PHOSPHO1 block | PfM18AAP inh | p97 ATPase inh
O=C(NCC(=O)N(c1ccccc1)C(C(=O)NC1CCCCC1)c1cccnc1)c1cccs1 (configuration not stated) | -9 | 11 | 3 | 63* | -2 | -1
O=C(NCc1ccc(Cl)cc1)c1ccc(Cn2cc(C(F)(F)F)ccc2=O)cc1 | -4 | 6 | -1 | 24 | -9 | -6
O=C(N/N=C/c1ccc([N+](=O)[O-])o1)c1cc(-c2ccncc2)nc2ccccc12 | -3 | 2 | 13 | 8 | -1 | 2
COC(=O)c1ccc(NC(=O)c2snnc2-c2ccccc2)cc1 | 10 | 8 | -2 | 61* | -2 | 4
Cc1ccc2nc(-c3ccccc3N)[nH]c2c1 | -54 | 18 | 34 | 37 | 2 | -25
CCn1c(Cn2nnc(-c3ccccc3)n2)nnc1SCC(=O)Nc1ccc(N(C)C)cc1 | 0 | 1 | 16 | 78* | 5 | -2
C=CCOC(=O)C1=C(C)NC(SCC(=O)Nc2nccs2)=C(C#N)C1c1ccc(Cl)cc1 (configuration not stated) | 6 | 7 | 25 | 67* | -10 | 2
CNc1nc(-c2c[nH]c3ccccc23)cs1 | 6 | 19 | 6 | 100* | 2 | 6
O=C(Cc1cccs1)NCc1cccs1 | -13 | 4 | 28 | 15 | 7 | 0
Cc1ccc(OCCN(C)C(=O)C2CCC(=O)N(CC3CCCCC3)C2)cc1 (configuration not stated) | 3 | / | -5 | -22 | 1 | /
Nc1nc(-c2cccs2)c(-c2cccs2)s1 | 0 | / | 7 | 27 | 8 | /
CN(C)c1ccc(NC(=O)COC(=O)CCC(=O)c2ccc(F)cc2)cc1 | -5 | -3 | 10 | 100* | 2 | -3
FC(F)(F)c1ccccc1/C=N/Nc1ccccn1 | 1 | -3 | 3 | 27 | 4 | 4
CC(=O)N1CCN(C2=Nc3cccc4cccc2c34)CC1 | 1 | 56* | 42 | -18 | -6 | 4
COc1ccc(OC)c(NC(=O)CSc2nnc(Cc3cccn3C)n2CCc2ccccc2)c1 | -6 | 5 | 5 | 69* | 0 | -3
O=C(CN1C(=O)NC2(CCCCC2)C1=O)Nc1ccc2[nH]c(=O)[nH]c2c1 | -3 | / | / | / | / | /
O=C1CCNc2cc3ccccc3cc21 | -27 | 58* | 31 | -27 | 5 | -2
Cc1cc(NC(=O)CSc2nnc(Nc3ccccc3C)s2)no1 | 0 | / | 51 | -28 | -4 | 6
CCN1C(=O)/C(=C/C=C2/Sc3ccccc3N2CCO)SC1=S | 9 | 4 | 14 | -52 | 7 | 6
C=CC[C@H](CC(=O)N[C@H](CO)Cc1ccccc1)C(=O)N[C@@H](COC(=O)[C@H](CC=C)CC(=O)OC(C)(C)C)Cc1c[nH]c2ccccc12 | 44* | / | / | / | / | /
O=C(O)C1CCCC2CN3CCc4c([nH]c5ccccc45)C3C(O)C21 (configuration not stated) | 7 | / | 20 | 34 | 28* | /
CC(C)(C)c1nnc2sc(SCC(=O)c3ccccc3)nn2c1=O | -9 | -3 | 10 | 27 | 5 | 4
Cc1ccc(-c2csc(N)n2)s1 | 1 | 6 | 35 | 71* | 15 | 3
CCOC(=O)c1cc(C#N)c(Nc2ccc(C)cc2)nc1C(F)(F)F | 13 | / | 15 | -8 | -14 | -2
Cc1cc(C(=O)COc2cc(F)ccc2[N+](=O)[O-])c(C)n1CC1CCCO1 (configuration not stated) | 10 | / | / | / | / | /
SMILES | HDAC3 inhib | G6PDH counter | UBC9 SUMO inh | PHOSPHO1 block | PfM18AAP inh | p97 ATPase inh
CC(=O)c1c(C)[nH]c(C(=O)NCC2CCCCC2)c1C | -6 | / | -13 | -19 | -2 | /
Cc1ccnn1-c1ccc(C(=O)N2CCCN(S(=O)(=O)c3ccc(F)cc3)CC2)cc1 | 2 | / | / | / | / | /
O=C1/C(=C/Nc2ccc3c(c2)OCO3)CCc2ccccc21 | -5 | 53* | ? | 18 | 18 | -8
O=C(Cc1ccc(Cl)cc1)NCCCn1ccnc1 | 2 | -8 | -6 | -6 | -4 | 1
Cc1nn(CC(=O)NC2(C)CCS(=O)(=O)C2)c(C)c1S(=O)(=O)N(C)C (configuration not stated) | 1 | / | / | / | / | /
C#CCOCCOCCOCCNc1nc(N2CCN(C(=O)CCCCCCCCCCNC(=O)[C@H](CCCCN)n3cc(CCO)nn3)CC2)nc(N2CCN(C(=O)CCCCCCCCCCNC(=O)[C@H](CCCN=C(N)N)n3cc(C[C@@H](C)CC)nn3)CC2)n1 | 29* | / | / | / | / | /
Cc1cc(NC(=O)c2ccc([N+](=O)[O-])cc2)n(CCC#N)n1 | -3 | / | 11 | 37 | 1 | /
